Results on eleven compounds are retold here after PubChem BioAssay.

Activity calls are given as the source filed them.

Experiment [1] in a line: small molecules captured by biotinylated probe aFSTL3 – biochemical, small-molecule microarray, fluorescence 635/667, stem cell growth factor project, primary screen (AID 1064).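 Note: measures binding of the biotinylated anti-FSTL3 antibody to printed compounds.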 The note with it: higher = more signal.
Experiment [2] can be described thus: binders from COS7 lysate, DM2A8 probe, primary screen, torsin A project, cell lysate, small-molecule microarray, fluorescence 635/667 (AID 1065). The note with it: higher = more signal, COS7 lysate expressing mutant human TOR1A.
Experiment [3] can be described thus: small molecules captured by biotinylated probe aFGF2 – biochemical, small-molecule microarray, fluorescence 635/667, stem cell growth factor project, primary screen (AID 1067).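 Note: measures binding of biotinylated aFGF2 protein to printed compounds on slides; z-score merges feature fluorescence and signal-to-noise across triplicate slides.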 The note with it: higher = more signal.
Experiment [4] is described as follows: small molecules captured by biotinylated probe aFGF10 – biochemical, small-molecule microarray, fluorescence 635/667, stem cell growth factor project, primary screen (AID 1071).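 Note: score merges 667 nm spot intensity and signal to noise from triplicate slides.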 The note with it: higher = more signal.
Experiment [5] concerns the target Neurogenic locus notch homolog protein 2 (Homo sapiens) (UniProt Q04721). Nature of the experiment: small molecules binding Notch2 protein – biochemical, small-molecule microarray, 635 nm fluorescence, stem cell growth factors, primary screen (AID 1073). The note with it: higher = more signal.
In experiment [6] the target is Pro-neuregulin-1, membrane-bound isoform (Homo sapiens) (UniProt Q02297). The experiment can be described thus: small molecules binding neuregulin-1 protein – biochemical, small-molecule microarray, fluorescence 635/667, psychiatric disease protein project, primary screen (AID 1075).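 Note: score combines 667 nm spot fluorescence with signal to noise.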 The note with it: NRG1 binding, 635 nm fluorescence, higher = more signal.
Sequence of Pro-neuregulin-1, membrane-bound isoform (Homo sapiens) (Q02297 whole entry, looked up, the tested form may be a part, canonical isoform): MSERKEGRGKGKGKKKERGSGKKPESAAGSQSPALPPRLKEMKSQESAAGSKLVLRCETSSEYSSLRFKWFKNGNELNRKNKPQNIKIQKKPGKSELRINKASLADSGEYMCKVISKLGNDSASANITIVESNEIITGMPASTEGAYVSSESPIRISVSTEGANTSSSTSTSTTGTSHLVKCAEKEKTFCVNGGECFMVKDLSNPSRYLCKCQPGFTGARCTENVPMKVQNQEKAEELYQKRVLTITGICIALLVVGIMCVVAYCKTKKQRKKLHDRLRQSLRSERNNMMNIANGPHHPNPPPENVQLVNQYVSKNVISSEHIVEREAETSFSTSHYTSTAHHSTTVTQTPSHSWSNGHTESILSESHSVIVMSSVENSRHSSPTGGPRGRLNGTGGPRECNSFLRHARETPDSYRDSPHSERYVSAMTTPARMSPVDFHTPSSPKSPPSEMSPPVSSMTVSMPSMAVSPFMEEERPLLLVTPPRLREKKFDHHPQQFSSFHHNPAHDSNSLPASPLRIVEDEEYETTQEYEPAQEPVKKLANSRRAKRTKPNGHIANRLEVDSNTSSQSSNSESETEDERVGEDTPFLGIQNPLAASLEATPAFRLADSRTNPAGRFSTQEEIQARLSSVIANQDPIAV
Experiment [7] has as its system Neuregulin-1 EGF-like domain. Nature of the experiment: small molecules binding NRG1 EGF domain – biochemical, small-molecule microarray, 635 nm fluorescence, primary screen (AID 1081).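 Note: binding of the protein to compounds printed on small-molecule microarray slides.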 The following applies: higher = more signal.
Experiment [8] is described as follows: FRG1 expression reporter modulators in myotubes – cell-based, C2C12 myotubes, firefly/Renilla luciferase, luminescence, FRG1 inhibition for FSHD, primary screen (AID 1084). The following applies: FRG1 promoter luciferase, higher = more signal, called active from +8 up or from −8 down.
Experiment [9] is described as follows: small molecules captured by biotinylated probe aFST – biochemical, small-molecule microarray, fluorescence 635/667, stem cell growth factor project, primary screen (AID 1086).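 Note: score merges 667 nm fluorescence with signal-to-noise of each printed compound spot.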 The following applies: higher = more signal.
Experiment [10] is described as follows: binders of probe aHhip on microarray, primary screen, stem cell growth factor project, biochemical, small-molecule microarray, fluorescence 635/667 (AID 1087).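 Note: score merges spot fluorescence at 667nm with spot signal to noise ratio.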 The following applies: higher = more signal.

Sequence of Neurogenic locus notch homolog protein 2 (Homo sapiens) (Q04721 whole entry, looked up, canonical isoform): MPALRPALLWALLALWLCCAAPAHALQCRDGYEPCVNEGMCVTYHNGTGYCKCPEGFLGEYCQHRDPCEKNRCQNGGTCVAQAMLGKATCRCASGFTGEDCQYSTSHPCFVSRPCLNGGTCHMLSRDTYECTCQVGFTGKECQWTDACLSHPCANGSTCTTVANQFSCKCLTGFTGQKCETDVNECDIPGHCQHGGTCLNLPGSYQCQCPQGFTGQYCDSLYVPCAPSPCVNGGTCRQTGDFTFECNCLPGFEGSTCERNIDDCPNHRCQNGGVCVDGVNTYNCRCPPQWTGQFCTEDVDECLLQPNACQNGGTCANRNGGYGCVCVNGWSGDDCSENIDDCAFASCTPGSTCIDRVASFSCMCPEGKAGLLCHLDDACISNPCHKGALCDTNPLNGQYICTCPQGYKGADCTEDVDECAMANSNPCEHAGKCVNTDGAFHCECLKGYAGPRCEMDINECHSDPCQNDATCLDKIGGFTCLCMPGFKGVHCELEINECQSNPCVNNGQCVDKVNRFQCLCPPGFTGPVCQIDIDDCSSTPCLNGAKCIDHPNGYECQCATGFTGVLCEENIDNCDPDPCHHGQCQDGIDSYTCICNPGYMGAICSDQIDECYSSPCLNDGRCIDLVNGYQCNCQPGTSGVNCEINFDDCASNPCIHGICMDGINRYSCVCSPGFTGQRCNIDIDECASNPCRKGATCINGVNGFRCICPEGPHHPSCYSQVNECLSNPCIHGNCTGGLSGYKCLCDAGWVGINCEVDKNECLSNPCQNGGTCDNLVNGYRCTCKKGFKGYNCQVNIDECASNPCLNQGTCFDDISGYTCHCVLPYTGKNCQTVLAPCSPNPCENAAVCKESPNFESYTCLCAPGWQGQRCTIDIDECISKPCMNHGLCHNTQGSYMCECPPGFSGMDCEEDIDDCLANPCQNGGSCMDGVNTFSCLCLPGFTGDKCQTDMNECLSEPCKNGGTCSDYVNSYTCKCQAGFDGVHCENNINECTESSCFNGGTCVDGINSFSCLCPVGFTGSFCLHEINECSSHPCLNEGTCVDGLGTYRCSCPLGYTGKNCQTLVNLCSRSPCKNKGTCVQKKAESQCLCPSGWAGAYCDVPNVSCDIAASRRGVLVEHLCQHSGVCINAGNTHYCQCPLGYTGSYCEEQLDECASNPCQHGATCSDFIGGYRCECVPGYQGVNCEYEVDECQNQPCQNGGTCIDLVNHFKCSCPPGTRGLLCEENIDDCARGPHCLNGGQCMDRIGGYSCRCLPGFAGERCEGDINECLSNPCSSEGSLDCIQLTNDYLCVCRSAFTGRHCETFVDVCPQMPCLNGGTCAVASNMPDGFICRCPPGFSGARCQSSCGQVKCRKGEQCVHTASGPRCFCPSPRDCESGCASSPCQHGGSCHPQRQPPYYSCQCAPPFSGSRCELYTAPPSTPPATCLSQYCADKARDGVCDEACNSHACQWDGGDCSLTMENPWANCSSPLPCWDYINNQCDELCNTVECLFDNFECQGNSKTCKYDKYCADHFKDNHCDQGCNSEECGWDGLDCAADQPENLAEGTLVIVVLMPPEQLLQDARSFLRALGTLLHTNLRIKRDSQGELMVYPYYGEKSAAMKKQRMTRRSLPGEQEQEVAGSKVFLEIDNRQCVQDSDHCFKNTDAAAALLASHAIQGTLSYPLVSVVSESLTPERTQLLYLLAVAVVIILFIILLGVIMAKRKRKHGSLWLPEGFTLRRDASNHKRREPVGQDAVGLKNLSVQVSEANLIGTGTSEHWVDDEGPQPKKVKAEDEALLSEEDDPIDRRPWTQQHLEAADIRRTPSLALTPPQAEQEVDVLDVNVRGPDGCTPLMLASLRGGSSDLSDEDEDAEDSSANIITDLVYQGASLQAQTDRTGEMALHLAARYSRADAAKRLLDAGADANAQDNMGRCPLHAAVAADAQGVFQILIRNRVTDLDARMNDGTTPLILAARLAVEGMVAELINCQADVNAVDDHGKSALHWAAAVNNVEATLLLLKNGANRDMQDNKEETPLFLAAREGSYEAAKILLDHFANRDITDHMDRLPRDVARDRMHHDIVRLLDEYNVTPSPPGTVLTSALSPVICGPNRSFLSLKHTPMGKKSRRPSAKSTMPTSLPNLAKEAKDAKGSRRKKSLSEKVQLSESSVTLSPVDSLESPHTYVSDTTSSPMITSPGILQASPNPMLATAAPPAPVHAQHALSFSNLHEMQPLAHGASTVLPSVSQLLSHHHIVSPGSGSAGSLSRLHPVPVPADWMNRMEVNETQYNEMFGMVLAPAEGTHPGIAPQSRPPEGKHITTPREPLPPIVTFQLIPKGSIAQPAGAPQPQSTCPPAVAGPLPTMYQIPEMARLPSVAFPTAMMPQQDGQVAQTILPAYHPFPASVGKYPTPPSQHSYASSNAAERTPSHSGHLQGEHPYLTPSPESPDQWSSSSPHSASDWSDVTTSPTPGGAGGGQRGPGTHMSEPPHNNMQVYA

`CCCCC(=C=CC[C@H](O)c1ccccc1OCCO)C[C@H](O)c1ccccn1`: the composite z-score was -0.0078 in experiment [1]; 1.07 in [2]; -0.116 in experiment [3]; -0.0673 in experiment [4]; -0.285 in [5]; 0.466 in [6]. Moreover, the composite z-score is 0.376 in experiment [7], 0.0552 in [9] and -0.456 in experiment [10]. In addition, the z-score in [8] was -1.38 (inactive).

With `COCCOC(=O)N1C(=O)[C@@]2(c3cc(C#Cc4ccc(OC)cc4)ccc31)[C@H](c1ccc(OCCO)cc1)N1[C@H](c3ccccc3)[C@H](c3ccccc3)OC(=O)[C@H]1[C@@H]2C(N)=O`, the composite z-score is 0.261 in [1]; 1.24 in experiment [2]; -0.0128 in experiment [3]; 0.646 in [4]; 1.46 in experiment [5]; 1.25 in [6]. The figures for the composite z-score in [7], in experiment [9] and in experiment [10] were 1.26, 0.851 and 0.0972, respectively. Moreover, the z-score in [8] was 1.06 (inactive).

As for `C=CCOC(=O)[C@H]1[C@@H]2C(=O)O[C@@H](c3ccccc3)[C@@H](c3ccccc3)N2[C@@H](c2ccc(OCCOC(=O)[C@H]3C[C@H]4C(=O)N[C@@H](CCCCN(C)C)C(=O)N4[C@H]3c3ccc(O)cc3)cc2)[C@]12C(=O)Nc1ccccc12`, the composite z-score in experiment [1] is 0.27; in experiment [2] it was 0.91; in experiment [3] it was -0.033; in experiment [4], 0.445; in [5] it was 0.349; in [6] it was -0.013. Moreover, the values for the composite z-score in experiment [7], in [9] and in experiment [10] were 1.19, 0.86 and 0.0524, respectively. In addition, the z-score in experiment [8] was 0.139 (inactive).

For the compound `CCCN1C(=O)[C@@H]2Cc3c([nH]c4ccccc34)[C@@H](c3cccc(O)c3)N2C1=O`, the composite z-score in experiment [1] is -0.588; in experiment [2], 0.247; in [3], -0.113; in experiment [4] it was 0.428; in experiment [5], 0.59; in experiment [6] it was 0.263. The composite z-score in [7] is 0.12; in [9], -0.0001; in experiment [10], -0.0994. Moreover, the z-score in experiment [8] is 0.85 (inactive).

Take `C=CCC(OC(C)=O)[C@@H]1[C@@H](N(Cc2cccc3ccccc23)C(=O)Cc2ccc(F)cc2)c2cc(OCCCO)ccc2N1C(=O)Cc1ccc(OC)cc1` (stereo not given in full): the composite z-score in [1] was -0.449; in [2], 0.202; in [3] it was -0.116; in experiment [4], 0.493; in experiment [5] it was -0.045; in experiment [6], -0.418. For the same compound, the composite z-score was -0.424 in experiment [7], 0.0417 in [9] and -0.191 in experiment [10]. In addition, the z-score in [8] was -1.05 (inactive).

Turning to `C[C@H]1ON(c2ccccc2)[C@@H](c2ccccc2)[C@@H]1C(=O)N1C(=O)OC[C@@H]1c1ccccc1`, the composite z-score in experiment [1] was -0.331; in experiment [2], -0.111; in experiment [3] it was -0.019; in experiment [4], 0.602; in experiment [5], 0.527; in experiment [6], 0.211. Further, the composite z-score in [7] was 0.656; in experiment [9], 0.0477; in [10], -0.374. Also, the z-score in experiment [8] was 0.84 (inactive).

Regarding `COc1ccccc1CN1C(=O)c2ccccc2[C@](Cc2ccccc2I)(C(=O)NCCN2CCOCC2)[C@@H]1c1ccc(CO)cc1`, the composite z-score was -0.291 in experiment [1]; 0.148 in experiment [2]; 0.103 in experiment [3]; 0.479 in [4]; 1.37 in experiment [5]; 1.39 in experiment [6]. Moreover, the composite z-score is 1.3 in [7], 1.08 in [9] and -0.189 in experiment [10]. The z-score in experiment [8] was -3.32 (inactive).

Regarding `CN1C(=O)C2C=CC(C(O)c3cccc4ccccc34)N(NC(=O)OC(C)(C)C)C2C1=O` (stereo not given), the composite z-score in experiment [1] stood at 1.07; in experiment [2] it was 1.79; in [3], 0.194; in experiment [4], 0.586; in experiment [5] it was 1.37; in experiment [6], 2.11. Besides, the composite z-score in [7] was 1.15; in experiment [9] it was 1.4; in experiment [10], -0.0296. Besides, the z-score in experiment [8] is 0.93 (inactive).

In the case of `COC(=O)[C@@]1(Cc2ccccc2N=[N+]=[N-])N=C(c2ccc(OCCCO)cc2)O[C@H]1c1ccccc1`, the composite z-score in experiment [1] turned out to be 0.135; in experiment [2], 0.748; in experiment [3] it was 0.0904; in experiment [4], 0.264; in [5], 0.287; in experiment [6], 1.5. Besides, the composite z-score in experiment [7] was 1.16; in experiment [9] it was 0.0635; in [10] it was -0.0994. Further, the z-score in experiment [8] is -2.33 (inactive).

`COCC(=C=CC[C@@H](O)c1ccccc1OCCO)C[C@@H](O)COCc1ccccc1`: the composite z-score in [1] was 0.181; in [2], 1.12; in experiment [3], -0.0267; in [4], 1.06; in [5], -0.258; in experiment [6], 1.68. Further, the results for the composite z-score in experiment [7], in experiment [9] and in experiment [10] were 1.01, 0.463 and 0.891, respectively. In addition, in experiment [8], the z-score was -1.11 (inactive).

Turning to `C=CC[C@@]1(C(=O)NCC(O)CO)N=C(c2ccc(OCCCO)cc2)O[C@@H]1c1ccccc1` (stereo not given in full), the composite z-score was 1.49 in [1]; 2.09 in [2]; 0.255 in experiment [3]; 0.44 in experiment [4]; -0.565 in experiment [5]; 1.64 in experiment [6]. Besides, the values for the composite z-score in [7], in experiment [9] and in [10] were 0.845, 0.872 and 0.108, respectively. The z-score in [8] is -1.09 (inactive).
